# According to PubChem BioAssay (NCATS):
# Inconclusive results are not listed. Unmarked numbers belong to inactive results. Calls of active or inactive are those of the source. The call rests on the fitted dose curve; in most records, active means well fitted cell-killing curve with a large enough effect; inconclusive means small, poorly fitted or top-dose-only effect, or effect the other way; inactive means no such curve, though single readings can be large or run the other way.
# Key:
# [1] = Viability qHTS for spleen associated tyrosine kinase inhibitor (SYKi) naive MV4-11 cells (AID 1963823); conditions: MV4-11 AML viability, CellTiter-Glo luminescence, 72 h; series mostly up to 45 µM; further: nearly all actives have a fitted effect of over 40% in size
# In short: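 In this viability screen, compounds acted on SYK inhibitor naive MV4-11 cells for three days (72 hr, 37 C). Remaining viable cells were measured by CellTiter-Glo luminescence following a 10 min room-temperature development.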
# [2] = Viability qHTS for spleen associated tyrosine kinase inhibitor (SYKi) drug resistant MV4-11 cells (AID 1963824); conditions: SYKi-resistant MV4-11 viability, CellTiter-Glo, 72 h; series mostly up to 45 µM; further: nearly all actives have a fitted effect of over 35% in size
# In short: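 SYK inhibitor-resistant MV4-11 AML cells, 500 per well, added to predispensed compounds and incubated 72 hr at 37 C, 5% CO2. Viability measured by CellTiter-Glo luminescence after 10 min at room temperature.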
# Potency means the concentration at half of the fitted maximal effect.
SMILES,Potency [1],Potency [2],viability (% of control) [1],"viability, % of control [2]"
CCN1CCN(Cc2ccc(C(=O)Nc3ccc(C)c(Oc4ccc5c(c4)CC(=O)N5)c3)cc2C(F)(F)F)CC1,5.8 µM (active),8.2 µM (active),–,–
CCC[C@@H](NC(=O)N1C(=O)C(CC)(CC)[C@@H]1Oc1ccc(C(=O)N2CCN(C)CC2)cc1)c1ccc2c(c1)OCO2,18.4 µM (active),20.6 µM (active),–,–
O=C(c1cc2c(cc1F)OC(c1ccc(F)cc1)(c1ccc(Cl)cc1Cl)O2)N1CCOCC1 (stereo not drawn),inactive,inactive,–,–
COC(=O)C1=COC(O[C@@H]2O[C@H](CO)[C@@H](O)[C@H](O)[C@H]2O)/C(=C\COC(=O)c2ccc(OC3OC(CO)C(O)C(O)C3O)c(OC)c2)C1CC(=O)OCCc1ccc(O)cc1 (stereo partly drawn),–,–,83.5% [at 9.25 µM],105% [at 9.25 µM]
CC1=C2CC(=O)C(C)CC/C=C(\C)CC2OC1=O (stereo not drawn),inactive,inactive,–,–
Nc1ncnc2c1nc(Cl)n2C1O[C@H](CO)[C@@H](O)[C@H]1O (stereo partly drawn),0.366 µM (active),0.146 µM (active),–,–
CO[C@@H]1CC(OC2CCC3(C)C(CCC45CCC(C6=CC(=O)OC6)C(C)(CCC43)C5=O)C2)O[C@H](C)[C@@H]1O[C@@H]1O[C@H](CO[C@@H]2O[C@H](CO)[C@@H](O)[C@H](O)[C@H]2O)[C@@H](O)[C@H](O)[C@H]1O (stereo partly drawn),0.873 µM (active),0.778 µM (active),–,–
NS(=O)(=O)c1ccc(S(=O)(=O)Nc2cccc3c(Cl)c[nH]c23)cc1,0.235 µM (active),0.332 µM (active),–,–
CC1CCC/C=C/C(=O)c2c(O)cc(O)cc2CC(=O)O1 (stereo not drawn),3.66 µM (active),2.06 µM (active),–,–
